The full list was thinned out, with the strongest signals kept by preference.
Experiments:
Experiment in all cases: glycan array binding signal (z-score within array); higher = stronger binding
Conditions in all cases: glycan notation: IUPAC condensed, linker removed
[1] = target: Fuc(a1-2)Gal(b1-3)GlcNAc(b1-3)Gal(b1-4)Glc
Procedure, shortened: (§1)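 Glycan array data were curated from 3228 arrays in the Consortium for Functional Glycomics database and kept only where the protein sequence was available. Glycan names were converted to IUPAC-condensed notation, and columns mapping to the same glycan were averaged. The binding signal is a within-array Z-score, averaged across arrays of the same protein sequence at different concentrations or buffers and across linkers. Negative Z-scores can be read as non-binding.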

[2] = target: Fuc(a1-2)Gal(b1-3)GlcNAc(b1-3)[Gal(b1-4)GlcNAc(b1-6)]Gal(b1-4)Glc
Procedure, shortened: as §1

[3] = target: Fuc(a1-2)Gal(b1-3)[Fuc(a1-4)]GlcNAc(b1-2)Man(a1-3)[Fuc(a1-2)Gal(b1-3)[Fuc(a1-4)]GlcNAc(b1-2)Man(a1-3)]Man(b1-4)GlcNAc(b1-4)GlcNAc
Procedure, shortened: as §1

[4] = target: Fuc(a1-2)Gal(b1-4)GlcNAc(b1-3)Gal(b1-4)GlcNAc
Procedure, shortened: as §1

[5] = target: Fuc(a1-2)Gal(b1-4)[Fuc(a1-3)]GlcNAc(b1-3)GalNAc
Procedure, shortened: as §1

Fuc(a1-2)Gal6S(b1-4)Glc = target: Fuc(a1-2)Gal6S(b1-4)Glc
Procedure, shortened: as §1

[6] = target: Fuc(a1-2)Gal6S(b1-4)Glc6S
Procedure, shortened: as §1

[7] = target: Fuc(a1-2)[Gal(a1-3)]Gal(b1-3)GlcNAc
Procedure, shortened: as §1

[8] = target: Fuc(a1-2)[GalNAc(a1-3)]Gal(b1-4)[Fuc(a1-3)]GlcNAc(b1-3)GalNAc
Procedure, shortened: as §1

[9] = target: Fuc(a1-3)[GalNAc(b1-4)]GlcNAc
Procedure, shortened: as §1

Gal(b1-3)Gal(b1-4)GlcNAc = target: Gal(b1-3)Gal(b1-4)GlcNAc
Procedure, shortened: as §1

[10] = target: Gal(b1-3)Gal(b1-4)GlcNAc(b1-2)Man(a1-3)[Gal(b1-3)Gal(b1-4)GlcNAc(b1-2)Man(a1-6)]Man(b1-4)GlcNAc(b1-4)GlcNAc
Procedure, shortened: as §1

[11] = target: Gal(b1-3)GlcNAc(a1-6)Gal(b1-4)GlcNAc
Procedure, shortened: as §1

[12] = target: Gal(b1-3)GlcNAc(b1-3)Gal(b1-4)GlcNAc(b1-2)[Gal(b1-3)GlcNAc(b1-3)Gal(b1-4)GlcNAc(b1-6)]Man(a1-6)[Gal(b1-3)GlcNAc(b1-3)Gal(b1-4)GlcNAc(b1-2)Man(a1-3)]Man(b1-4)GlcNAc(b1-4)[Fuc(a1-6)]GlcNAc
Procedure, shortened: as §1

[13] = target: Gal(b1-3)GlcNAc(b1-3)Gal(b1-4)GlcNAc(b1-3)Gal(b1-4)GlcNAc(b1-2)[Gal(b1-3)GlcNAc(b1-3)Gal(b1-4)GlcNAc(b1-3)Gal(b1-4)GlcNAc(b1-6)]Man(a1-6)[Gal(b1-3)GlcNAc(b1-3)Gal(b1-4)GlcNAc(b1-3)Gal(b1-4)GlcNAc(b1-2)Man(a1-3)]Man(b1-4)GlcNAc(b1-4)[Fuc(a1-6)]GlcNAc
Procedure, shortened: as §1

[14] = target: Gal(b1-3)GlcNAc(b1-6)GalNAc
Procedure, shortened: as §1

[15] = target: Gal(b1-3)[GlcNAc(b1-6)]GalNAc
Procedure, shortened: as §1

[16] = target: Gal(b1-3)[Neu5Ac(a2-6)]GalNAc
Procedure, shortened: as §1

[17] = target: Gal(b1-3)[Neu5Ac(b2-6)]GalNAc
Procedure, shortened: as §1

[18] = target: Gal(b1-4)GlcNAc(b1-2)[Gal(b1-4)GlcNAc(b1-4)]Man(a1-3)[Gal(b1-4)GlcNAc(b1-2)[Gal(b1-4)GlcNAc(b1-6)]Man(a1-6)]Man(b1-4)GlcNAc(b1-4)GlcNAc
Procedure, shortened: as §1

[19] = target: Gal(b1-4)GlcNAc(b1-2)[Gal(b1-4)GlcNAc(b1-4)]Man(a1-3)[GlcNAc(b1-4)][Gal(b1-4)GlcNAc(b1-2)Man(a1-6)]Man(b1-4)GlcNAc(b1-4)GlcNAc
Procedure, shortened: as §1

[20] = target: Gal(b1-4)GlcNAc(b1-3)Gal(b1-4)GlcNAc(b1-2)Man(a1-3)[Gal(b1-4)GlcNAc(b1-3)Gal(b1-4)GlcNAc(b1-2)Man(a1-6)]Man(b1-4)GlcNAc(b1-4)GlcNAc
Procedure, shortened: as §1

[21] = target: Gal(b1-4)GlcNAc(b1-3)Gal(b1-4)GlcNAc(b1-2)Man(a1-3)[Gal(b1-4)GlcNAc(b1-3)Gal(b1-4)GlcNAc(b1-2)Man(a1-6)]Man(b1-4)GlcNAc(b1-4)[Fuc(a1-6)]GlcNAc
Procedure, shortened: as §1

[22] = target: Gal(b1-4)GlcNAc(b1-3)Gal(b1-4)GlcNAc(b1-2)[Gal(b1-4)GlcNAc(b1-3)Gal(b1-4)GlcNAc(b1-6)]Man(a1-6)[Gal(b1-4)GlcNAc(b1-3)Gal(b1-4)GlcNAc(b1-2)Man(a1-3)]Man(b1-4)GlcNAc(b1-4)[Fuc(a1-6)]GlcNAc
Procedure, shortened: as §1

[23] = target: Gal(b1-4)GlcNAc(b1-3)Gal(b1-4)GlcNAc(b1-3)GalNAc
Procedure, shortened: as §1

[24] = target: Gal(b1-4)GlcNAc(b1-6)[Gal(b1-3)]GalNAc
Procedure, shortened: as §1

B1: GST-Gap1 (Streptococcus parasanguinis), A1C3L5 (protein)
chain: MFYFVPSWYNGQRQWYYDTPWWFRVKNRMTFDDSVNQVKMFLQGQEEIGLMILNYQPQLRYFLHKQNIFGIYYWSFFDDIQNITRSYTKIIHLKDLNWPEGCEFLYSPFAVVVRLKGEIFAIVNYAEDGNLHSVSFQKNGKVTKDYIFDDRGFLSSILYYDIDERPLYQDYLNINGVWQVREFLKKENDPTPILMINDFSDQTFSKKYYNGWEELIKERLAIFQNNHVENEDVFVLASDTQHNQLVSSIFKEHRKIYSFFGNRFNLENLGQDRISINDATFLVVDTEKNEELLRKTCENLVFKSIPIVRLSPFDSRLRLGHSQTVKEQIIYFHIDNIELDELYSVIAIILELMTLHLDIELRIVTFRQDFQLDLLKTWIIDFIKTNHFEDLLFKQISEGENEIEDEGEIELSRIAMECFTNENQIIKCLDTARLVIDLGIEPDLYTQIASISAGIPQINRVSSDYVIHQKNGLVISDISKLSSAIEFYFDGLFNWNEALIYAVRKMSDYTSGKILKQWKGMLKKK
- glycan array binding signal (z-score) [1]: -0.291
- glycan array binding signal (z-score) [2]: 0.111
- glycan array binding signal (z-score) [3]: 0.383
- glycan array binding signal (z-score) [4]: -0.608
- glycan array binding signal (z-score) [5]: 1.32
- glycan array binding signal (z-score) (Fuc(a1-2)Gal6S(b1-4)Glc): -0.647
- glycan array binding signal (z-score) [6]: -0.485
- glycan array binding signal (z-score) [7]: 0.152
- glycan array binding signal (z-score) [8]: 0.024
- glycan array binding signal (z-score) [9]: 0.035
- glycan array binding signal (z-score) (Gal(b1-3)Gal(b1-4)GlcNAc): 0.416
- glycan array binding signal (z-score) [10]: 13.5
- glycan array binding signal (z-score) [11]: -0.654
- glycan array binding signal (z-score) [12]: 2.25
- glycan array binding signal (z-score) [13]: 3.43
- glycan array binding signal (z-score) [14]: 0.494
- glycan array binding signal (z-score) [15]: -0.334
- glycan array binding signal (z-score) [16]: 0.3
- glycan array binding signal (z-score) [17]: -0.046
- glycan array binding signal (z-score) [18]: -0.809
- glycan array binding signal (z-score) [19]: 0.833
- glycan array binding signal (z-score) [20]: 4.81
- glycan array binding signal (z-score) [21]: 1.2
- glycan array binding signal (z-score) [22]: 2.87
- glycan array binding signal (z-score) [23]: 2.15
- glycan array binding signal (z-score) [24]: 0.095
